Test [1] in a line: NCI Yeast Anticancer Drug Screen. Data for the rad50 strain (AID 155).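 Note: 0% = growth of vehicle-only cultures of the same strain.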 The conditions noted are these: S. cerevisiae rad50 strain growth inhibition, stronger effect = higher value. The essentials:
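Genetically altered yeast (DNA repair pathway); compound treatment; growth inhibition vs vehicle ctrl.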

Test [2] is described as follows: NCI Yeast Anticancer Drug Screen. Data for the mec2-1 strain (AID 157). The conditions noted are these: S. cerevisiae mec2-1 strain, stronger effect = higher value. The essentials:
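Using mec2-1 yeast: add compound, measure growth, express inhibition versus vehicle-treated cultures.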

Test [3] can be described thus: NCI Yeast Anticancer Drug Screen. Data for the sgs1 mgt1 strain (AID 161).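 Note: 0% = growth of cultures given vehicle only.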 The conditions noted are these: S. cerevisiae sgs1 mgt1 strain, stronger effect = higher value. The essentials:
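Percent growth inhibition was derived by comparing compound-exposed mutant yeast with vehicle-exposed cultures. The strain carries alterations in DNA damage repair.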

The nature of test [4]: NCI Yeast Anticancer Drug Screen. Data for the cln2 rad14 strain (AID 165).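 Note: 0% = growth equal to vehicle treated cultures.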 The conditions noted are these: S. cerevisiae cln2 rad14 strain, stronger effect = higher value. In outline: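 Yeast strain cln2 rad14, bearing defects in cell cycle control and DNA repair, serves as the test system; values reflect growth inhibition compared with vehicle.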
Test [5] in a line: NCI Yeast Anticancer Drug Screen. Data for the bub3 strain (AID 167). As to conditions: S. cerevisiae bub3 mutant strain, stronger effect = higher value. The essentials: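 Yeast carrying a defined mutation is treated with each compound, and growth is compared with that of vehicle-exposed cells to give inhibition.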
A short description of test [6]: NCI Yeast Anticancer Drug Screen. Data for the mlh1 rad18 strain (AID 175). As to conditions: S. cerevisiae mlh1 rad18 strain growth inhibition, stronger effect = higher value. In outline: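 Steps: expose repair-defective yeast to compound; measure growth; express inhibition against vehicle-treated controls.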
Setting [7] is: at 5.0 µM (retest, dose inferred, filed as 0.5).
Where [8] appears, read: at 50.0 µM (retest, dose inferred, filed as 5.0).

“And” between values parts separate entries of the source, which are not always exact repeats. Equal entries are not always repeated. About 79,000 compounds went through this panel and 15% of them were active in at least one assay; those are over-represented in the sample as a whole. The source holds several records for some structures; these can differ, active in one and inactive in another. The source made the active and inactive calls. Cut-off read from the data, not from the text of the source: active = growth inhibition above about 70%; inactive = the rest.

For the compound `COc1cccc(NC(=S)C(C#N)C(=O)Nc2cccc(C(F)(F)F)c2)c1` (centres undefined), the growth inhibition in test [1] (setting [7]) is 66% (inactive); in test [1] (setting [8]), 95% (active); in test [1] (at 50.0 µM), 78.2% (active); in test [2] (setting [7]) it was 74% (active); in test [2] (setting [8]) it was 97% (active); in test [2] (at 50.0 µM), 84.9% (active). Also, the growth inhibition in test [3] (setting [7]) is 52% (inactive); in test [3] (setting [8]), 91% (active); in test [3] (at 50.0 µM), 85.5% (active); in test [4] (setting [7]), 52% (inactive); in test [4] (setting [8]), 88% (active); in test [4] (at 50.0 µM) it was 43.1% (inactive). Further, the growth inhibition in test [5] (setting [7]) is 48% (inactive); in test [5] (setting [8]) it was 95% (active); in test [5] (at 50.0 µM), 87% (active); in test [6] (setting [7]) it was 88% (active); in test [6] (setting [8]), 96% (active); in test [6] (at 50.0 µM) it was 70.5% (active).
As for `Oc1ccccc1C=Nc1ccccc1N=Cc1ccccc1O`, the growth inhibition in test [1] (setting [7]) is -16% (inactive) and -2% (inactive); in test [1] (setting [8]), 68% (inactive) and 96% (active); in test [1] (at 50.0 µM), 85% (active) and 81.4% (active); in test [2] (setting [7]) it was -34% (inactive) and -4% (inactive); in test [2] (setting [8]), 98% (active) and 85% (active); in test [2] (at 50.0 µM), 78.9% (active) and 89% (active). For the same compound, the growth inhibition in test [3] (setting [7]) is -12% (inactive) and -1% (inactive); in test [3] (setting [8]), 76% (active) and 91% (active); in test [3] (at 50.0 µM), 67.8% (inactive) and 91.3% (active); in test [4] (setting [7]), 7% (inactive) and -12% (inactive); in test [4] (setting [8]), 39% (inactive) and 95% (active); in test [4] (at 50.0 µM), 59.5% (inactive) and 8.6% (inactive). Moreover, the growth inhibition in test [5] (setting [7]) was 14% (inactive) and -3% (inactive); in test [5] (setting [8]), 52% (inactive) and 86% (active); in test [5] (at 50.0 µM), 67% (inactive) and 87.2% (active); in test [6] (setting [7]) it was -17% (inactive) and -4% (inactive); in test [6] (setting [8]) it was 98% (active) and 97% (active); in test [6] (at 50.0 µM), 76.3% (active) and 93% (active).
For the compound `c1ccc2c(c1)CC1=C(O2)c2ccccc2OC1`, the growth inhibition in test [1] (setting [7]) is -2% (inactive); in test [1] (setting [8]) it was 48% (inactive); in test [1] (at 50.0 µM), 37.5% (inactive); in test [2] (setting [7]), 2% (inactive); in test [2] (setting [8]), 78% (active); in test [2] (at 50.0 µM), 39.5% (inactive). The growth inhibition in test [3] (setting [7]) was 5% (inactive); in test [3] (setting [8]) it was 76% (active); in test [3] (at 50.0 µM), 42.7% (inactive); in test [4] (setting [7]), -3% (inactive); in test [4] (setting [8]) it was 22% (inactive); in test [4] (at 50.0 µM), 46.1% (inactive). For the same compound, the growth inhibition in test [5] (setting [7]) was 4% (inactive); in test [5] (setting [8]) it was 80% (active); in test [5] (at 50.0 µM) it was 53% (inactive); in test [6] (setting [7]), 6% (inactive); in test [6] (setting [8]), 89% (active); in test [6] (at 50.0 µM) it was 92.1% (active).
With `CCN(CC)Cc1cc2c(cc1O)CC[C@@H]1[C@@H]2CC[C@]2(C)C(=O)CC[C@@H]12`, the growth inhibition in test [1] (setting [7]) is 39% (inactive); in test [1] (setting [8]) it was 80% (active); in test [1] (at 50.0 µM) it was 83.6% (active) and 25.6% (inactive); in test [2] (setting [7]), -5% (inactive); in test [2] (setting [8]) it was 60% (inactive); in test [2] (at 50.0 µM), 55.8% (inactive) and 15.2% (inactive). Moreover, the growth inhibition in test [3] (setting [7]) was 16% (inactive); in test [3] (setting [8]), 47% (inactive); in test [3] (at 50.0 µM) it was 78.5% (active) and 22.2% (inactive); in test [4] (setting [7]), -2% (inactive); in test [4] (setting [8]), 11% (inactive); in test [4] (at 50.0 µM) it was 72.5% (active) and -21.2% (inactive). For the same compound, the growth inhibition was 15% (inactive) in test [5] (setting [7]); 67% (inactive) in test [5] (setting [8]); 54% (inactive) and 56% (inactive) in test [5] (at 50.0 µM); 38% (inactive) in test [6] (setting [7]); 81% (active) in test [6] (setting [8]); 71.3% (active) and 20.9% (inactive) in test [6] (at 50.0 µM).
In the case of `Oc1ccccc1C=Nc1ccccc1O`, the growth inhibition in test [1] (setting [7]) is 22% (inactive); in test [1] (setting [8]), 32% (inactive); in test [1] (at 50.0 µM) it was 59.2% (inactive) and 56.2% (inactive); in test [2] (setting [7]), 8% (inactive); in test [2] (setting [8]), 22% (inactive); in test [2] (at 50.0 µM) it was 36.7% (inactive) and 41.9% (inactive). For the same compound, the growth inhibition in test [3] (setting [7]) was 7% (inactive); in test [3] (setting [8]) it was 16% (inactive); in test [3] (at 50.0 µM), 35.5% (inactive) and 42.1% (inactive); in test [4] (setting [7]), -5% (inactive); in test [4] (setting [8]), 5% (inactive); in test [4] (at 50.0 µM), 17.2% (inactive) and 32.1% (inactive). Further, the growth inhibition in test [5] (setting [7]) is 79% (active); in test [5] (setting [8]), 65% (inactive); in test [5] (at 50.0 µM), 54.4% (inactive) and 72.1% (active); in test [6] (setting [7]), 38% (inactive); in test [6] (setting [8]) it was 47% (inactive); in test [6] (at 50.0 µM), 49.8% (inactive) and 29.6% (inactive).
On to `Cc1cc(C)nc(NS(=O)(=O)c2ccc(Nc3c4ccccc4nc4c(C(=O)NCCCN(CCO)CCO)cccc34)cc2)n1`, for which the growth inhibition was -20% (inactive) in test [1] (setting [7]); 20% (inactive) in test [1] (setting [8]); 45% (inactive) in test [1] (at 50.0 µM); -13% (inactive) in test [2] (setting [7]); -14% (inactive) in test [2] (setting [8]); 25.8% (inactive) in test [2] (at 50.0 µM). The growth inhibition in test [3] (setting [7]) was -2% (inactive); in test [3] (setting [8]) it was -5% (inactive); in test [3] (at 50.0 µM), -4.65% (inactive); in test [4] (setting [7]), 70% (active); in test [4] (setting [8]) it was 5% (inactive); in test [4] (at 50.0 µM), 74.3% (active). Besides, the growth inhibition was -14% (inactive) in test [5] (setting [7]); 3% (inactive) in test [5] (setting [8]); 78.2% (active) in test [5] (at 50.0 µM); -7% (inactive) in test [6] (setting [7]); 1% (inactive) in test [6] (setting [8]); 60.2% (inactive) in test [6] (at 50.0 µM).
Take `CCCCCCC(CCCCCCCCCCC(=O)OCC(CC)CC)OC(=O)CC` (centres undefined): the growth inhibition was -4% (inactive) in test [1] (setting [7]); -4% (inactive) in test [1] (setting [8]); 21.2% (inactive) in test [1] (at 50.0 µM); -3% (inactive) in test [2] (setting [7]); -6% (inactive) in test [2] (setting [8]); 7.9% (inactive) in test [2] (at 50.0 µM). The growth inhibition was -4% (inactive) in test [3] (setting [7]); -23% (inactive) in test [3] (setting [8]); 7.4% (inactive) in test [3] (at 50.0 µM); -2% (inactive) in test [4] (setting [7]); -13% (inactive) in test [4] (setting [8]); 21.4% (inactive) in test [4] (at 50.0 µM). Further, the growth inhibition in test [5] (setting [7]) was -3% (inactive); in test [5] (setting [8]), -5% (inactive); in test [5] (at 50.0 µM) it was -6.9% (inactive); in test [6] (setting [7]), -3% (inactive); in test [6] (setting [8]), -6% (inactive); in test [6] (at 50.0 µM), 39.5% (inactive).
In the case of `NCC(=O)OCN1C(=O)C2C3C=CC(C2C1=O)C1C2C(=O)N(COC(=O)CN)C(=O)C2C31` (centres undefined), the growth inhibition in test [1] (setting [7]) was 28% (inactive); in test [1] (setting [8]) it was 63% (inactive); in test [1] (at 50.0 µM), -5.35% (inactive) and 24% (inactive); in test [2] (setting [7]), 20% (inactive); in test [2] (setting [8]), 39% (inactive); in test [2] (at 50.0 µM), 8.65% (inactive) and -62% (inactive). Further, the growth inhibition in test [3] (setting [7]) is 25% (inactive); in test [3] (setting [8]), 45% (inactive); in test [3] (at 50.0 µM), 4.85% (inactive) and -30.4% (inactive); in test [4] (setting [7]), 21% (inactive); in test [4] (setting [8]), 55% (inactive); in test [4] (at 50.0 µM) it was 23.5% (inactive) and -6.55% (inactive). For the same compound, the growth inhibition was 24% (inactive) in test [5] (setting [7]); 68% (inactive) in test [5] (setting [8]); -15.2% (inactive) and -46.8% (inactive) in test [5] (at 50.0 µM); 26% (inactive) in test [6] (setting [7]); 71% (active) in test [6] (setting [8]); -18.6% (inactive) and -43.7% (inactive) in test [6] (at 50.0 µM).
